Data from ChEMBL document CHEMBL3433997, “St. Jude Leishmania screening dataset” (2016).

How the values were obtained:
Type in all cases: functional
[1] = target: Solute carrier family 2, facilitated glucose transporter member 1 (Homo sapiens) (UniProt P11166); experiment: ST_JUDE_LEISH: Cytotoxicity at 2uM final concentration against transgenic Leishmania Mexicana promastigotes LmGLUT1 that are glucose transport deficient and complemented with the human glucose transporter GLUT1. Activity is measured by DNA content using SYBR green in vitro
[2] = target: Hexose transporter 1 (Plasmodium falciparum) (UniProt O97467); experiment: ST_JUDE_LEISH: Cytotoxicity at 2uM final concentration against transgenic Leishmania Mexicana promastigotes LmPfHT that are glucose transport deficient and complemented with the Plasmodium falciparum hexose transporter. Activity is measured by DNA content using SYBR green in vitro
[3] = target: Glucose transporter (Leishmania mexicana) (UniProt O61059); experiment: ST_JUDE_LEISH: Cytotoxicity at 2uM final concentration against transgenic Leishmania Mexicana promastigotes LmGT2 that are glucose transport deficient and complemented with the L. Mexicana glucose transporter 2. Activity is measured by DNA content using SYBR green in vitro

Sequence of Solute carrier family 2, facilitated glucose transporter member 1 (Homo sapiens) (P11166 whole entry): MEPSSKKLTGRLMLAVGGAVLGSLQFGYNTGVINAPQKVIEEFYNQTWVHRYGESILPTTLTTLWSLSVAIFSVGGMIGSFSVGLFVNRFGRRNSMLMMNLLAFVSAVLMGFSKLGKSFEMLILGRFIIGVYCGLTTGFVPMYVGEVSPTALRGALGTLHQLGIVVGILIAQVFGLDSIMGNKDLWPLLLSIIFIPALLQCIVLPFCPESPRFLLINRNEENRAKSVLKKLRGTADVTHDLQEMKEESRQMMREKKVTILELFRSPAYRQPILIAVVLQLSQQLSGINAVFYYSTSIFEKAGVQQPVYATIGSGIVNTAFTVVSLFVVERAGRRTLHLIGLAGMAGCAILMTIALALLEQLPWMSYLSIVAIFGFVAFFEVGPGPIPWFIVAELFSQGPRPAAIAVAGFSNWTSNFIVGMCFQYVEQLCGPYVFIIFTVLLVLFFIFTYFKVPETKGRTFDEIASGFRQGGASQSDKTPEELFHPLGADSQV

| SMILES | inhibition [1] [%] | inhibition [2] [%] | inhibition [3] [%] |
| --- | --- | --- | --- |
| C=CCOc1ccccc1CNCC(O)c1cc(Br)cs1 (stereo not given) | 1.55 | 2.37 | 2.43 |
| O=C(Nc1ccnc(N2CCCN(Cc3cccc(O)c3)CC2)c1)c1ccc(F)cc1 | 2.79 | 0.77 | 4.83 |
| CC(C)(C)CNc1noc(-c2sccc2Br)n1 | -0.27 | -0.43 | -0.7 |
| Cc1ccccc1-c1cc(=O)c2cc(NC(=O)c3cccs3)ccc2o1 | 3.19 | 1.54 | -8.62 |
| CC1(C)C2C=C(CN3CCC(NC(=O)Nc4ccc(Cl)c(Cl)c4)CC3)C1CC2 (stereo not given) | 8.89 | 7.57 | 7.92 |
| C=C(F)c1sc(CNCCCNc2nc3ccccc3[nH]2)c(C)c1Br | 57.5 | 73.8 | 68.7 |
| O=C(NCC1COc2ccccc2O1)c1cnc2c(c1)nc(-c1c[nH]c(-c3ccccc3)n1)n2CCSCc1c(F)cccc1Cl (stereo not given) | 4.51 | 3.79 | 3.91 |
| N=C(N)NN=CC(=O)Nc1ccc(Cl)c(Cl)c1 | 0.13 | -1.4 | -1.96 |
| CC(=NNC(=N)N)C(=O)Nc1ccc(Cl)c(Cl)c1 | 1.75 | 1.53 | 2.25 |
| CCN(CC)CCNC(=O)c1ccc(NC(=O)c2cn(-c3ccccc3)nc2-c2cccs2)cc1 | 5.46 | 4.01 | 6.19 |
| Cc1cc(=O)c(-c2ccc(Oc3ccc(OC(F)(F)F)cc3)cc2)c(C)[nH]1 | -0.98 | -0.47 | -1.38 |
| Fc1ccc2[nH]c(-c3ccc(-c4ccc(CNCCc5cccnc5)cc4)s3)nc2c1 | 6.23 | 3.19 | 3.21 |
| CC(C(=O)NC1CCN(c2ccnc(Nc3ccc(F)cc3)n2)C1)c1ccc(Cl)cc1 (stereo not given) | 1.1 | 0.7 | 2.7 |
| NCCNc1ccnc2cc(Cl)ccc12 | 0.54 | 1.61 | 1.05 |
| O=C(Nc1cccc(F)c1)N[C@H]1CCN(CCCCCNC(=O)C2CC2c2ccc(Cl)c(Cl)c2)C1 (stereo not given in full) | 4.75 | 3.61 | 0.83 |
| COc1ccc(-c2cccc(NC(=O)c3cccc(C#N)c3)c2)cc1CN1CCNCC1 | 11 | 11.2 | 10.6 |
| Cc1cccc(Cn2nc(-c3ccccc3)c(N3CCCCC3)cc2=O)c1 | 2.58 | 3.01 | -2.21 |
| CCC[C@@H]([C@@H](CC1CCCCC1)C(=O)N[C@H](C(=O)Nc1nccs1)[C@H](C)O)N(O)C=O | 1.07 | 1.35 | 2.03 |
| Oc1ccc2[nH]c(-c3cccc(F)c3)nc2c1CNCc1ccccc1 | 9.11 | 3.29 | 2.86 |
| CCN(CC)CCN(Cc1ccc(-c2ccc(C(F)(F)F)cc2)cc1)C(=O)Cn1c(CCc2cc(F)ccc2F)nc(=O)c2ccccc21 | 1.25 | -1.65 | 1.58 |
| O=C(c1ccc(Cl)cc1)N1CCCC(C(=O)N(Cc2nnc(-c3ccccc3Cl)o2)C2CC2)C1 (stereo not given) | 0.11 | 1.56 | -0.04 |
| CN1CCN(c2ccnc3ccc(NC(=O)Nc4ccc(-c5ccccc5)cc4)cc23)CC1 | 3.26 | 2.25 | 2.96 |
| CCOC(=O)c1ccc(NC(=O)N[C@@H](Cc2ccccc2)C(=O)NC2CCN(Cc3ccc(O)c(OC)c3)C2)cc1 (stereo not given in full) | -2.58 | -1.29 | 3.01 |
| O=[N+]([O-])c1cccc(/C=N/Nc2ccnc3cc(F)ccc23)c1 | 1.98 | 2.39 | 1.01 |

| SMILES | inhibition [1] [%] | inhibition [2] [%] | inhibition [3] [%] |
| --- | --- | --- | --- |
| CCOC(=O)c1ccc(-c2cnoc2-c2cc(CC)c(OC)cc2O)o1 | -0.08 | 1.08 | 1.38 |
| CCN(CC)CCOc1ccc(NC(=O)c2oc3ccccc3c2C=Cc2ccccc2)cc1 | 4.92 | -0.45 | 0.81 |
| CCC(C)CN1CCN(c2ccc(NC(=O)c3cccs3)cc2)C(C)C1 (stereo not given) | 8.34 | 9.28 | 5.37 |
| CN(C)CCCNc1ncnc2c1[nH]c1ccc(Cl)cc12 | 1.91 | 3.62 | 1.6 |
| N#Cc1ccc(N2CCN(Cc3ccc(-c4cccc(-c5nc6ccccc6[nH]5)c4)cc3)CC2)nc1 | 2.3 | 1.43 | 0 |
| N[C@@H](CCNC1CCN(c2cccc(C(F)(F)F)c2)CC1)Cc1ccc(F)c(F)c1 | 99.5 | 54.5 | 101 |
| O=C(Nc1ccc(C(F)(F)F)cc1)Nc1cccc([N+](=O)[O-])c1 | 2.81 | 2.48 | 3.51 |
| CCCCN(CCCC)Cc1cc(N(C)c2ccc([N+](=O)[O-])cn2)ccc1O | 2.39 | -0.26 | 1.69 |
| O=C1OC2(CN1CC1CCN(Cc3ccc(-n4ccnc4)cc3)C1)c1ccccc1-c1ccccc12 (stereo not given) | 4.6 | 5.24 | 2.86 |
| CCC(C)NS(=O)(=O)c1ccc2nc(Nc3ccc(C)c(Cl)c3)n(C3CCCCC3)c2c1 (stereo not given) | 5.56 | 5.72 | 4.46 |
| COc1cc2nc(N(C)C)nc(Nc3ccc(OCc4ccccc4)cc3)c2cc1OC | 0.24 | 1.34 | -0.07 |
| COc1ccc(NC(=O)/C=C/c2ccccc2Cl)cc1OCCN1CCC(N2CCCCC2)CC1 | 7.74 | 7.17 | 7.17 |
| CCCCN1CCCN(Cc2cccc(NC(=O)c3ccc(-c4ccccc4)cc3)c2)CC1 | 1.16 | -2.15 | -1.31 |
| CC1(C)N=C(N)N=C(N)N1O | -0.13 | 1.38 | 0.94 |
| COc1ccc2nccc([C@@H](O)CN3CCC(NCc4ccc5c(c4)NC(=O)CO5)CC3)c2c1 | 1.26 | 1.94 | 1.91 |
| Cc1cc(N[C@@H](CC(C)C)C(=O)Nc2ccccc2)nc(Nc2ccccc2)n1 | 1.17 | -0.52 | -0.1 |
| O=c1ccc2ccc(F)c3c2n1CC3CN1CCC(NCc2cccc(-c3ccccc3F)c2)CC1 (stereo not given) | 19.1 | 22.3 | 11.4 |
| Cc1cccc2nc(-c3cccc(-c4ccc(CNCCc5ccncc5)cc4)c3)[nH]c12 | 0.46 | -0.37 | -0.84 |
| CC(C)(C)c1ccc(-c2cc(C(=O)N[C@@H](CO)C(=O)O)on2)cc1.CC(C)(C)c1ccc(-c2nocc2C(=O)N[C@@H](CO)C(=O)O)cc1 | 4.07 | 3.4 | 6.48 |
| CC(=O)Nc1ccc(CN2CCCN(c3cc(NC(=O)c4cccc(C)c4)ccn3)CC2)cc1 | 8.6 | 11.9 | 10.9 |
| COc1ccc(Nc2nc(N/N=C/c3cc(Br)ccc3O)nc(Nc3ccc([N+](=O)[O-])cc3)n2)cc1 | 0.02 | -2.54 | 1.51 |
| COc1ccc2nccc([C@@H](O)CN3CCC(NCc4ccc5c(c4)NC(=O)C(C)(C)O5)CC3)c2c1 | 7.93 | 8.24 | 3.18 |
| OCC1CCN(Cc2ccc(-c3ccc(-c4nc5cc(F)ccc5[nH]4)s3)cc2)CC1 | 4.75 | 3.26 | 4.89 |
| O=C(Nc1cccc(-c2cccc(-c3nc4cc(C(F)(F)F)ccc4[nH]3)c2)c1)c1c[nH]cn1 | 1.86 | 3.96 | -1.42 |

| SMILES | inhibition [1] [%] | inhibition [2] [%] | inhibition [3] [%] |
| --- | --- | --- | --- |
| CC(C)C[C@@H](NC(=O)OC(C)(C)C)C(=O)Nc1ccc(Cc2ccc(NC(=O)[C@@H](CC(C)C)NC(=O)OC(C)(C)C)cc2)cc1 | 3.6 | 3.72 | 0.63 |
| COc1cc(OC)cc(-c2nn(-c3ccc([N+](=O)[O-])cc3Cl)c(=S)n2Cc2ccco2)c1 | -1.56 | -0.65 | 2.4 |
| Cc1ccc(O)c(CN2CCCC(COC(c3ccc(F)cc3)c3ccc(F)cc3)C2)c1 (stereo not given) | 2.33 | -0.35 | -4.12 |
| CC(c1cccc(Nc2nccc(-c3c(-c4cccc(NC(=O)c5c(F)cccc5F)c4)nn4ccccc34)n2)c1)S(C)(=O)=O (stereo not given) | 3.25 | 2.14 | -0.68 |
| COc1ccc2nccc([C@@H](O)CN3CCC(NCc4cc5ccccc5s4)CC3)c2c1 | 5.41 | 10.3 | 0.03 |
| COc1cccc(C(C)(C)NC[C@@H](O)[C@H](Cc2ccccc2)NC(=O)c2cc(C3CCCC3)cc(N3CCCCS3(=O)=O)c2F)c1 | 0.16 | 2.15 | 1.09 |
| CCN1CCCC1CN(Cc1ccc(-c2ccc(C(F)(F)F)cc2)cc1)C(=O)Cn1c(CCc2cccc(F)c2F)nc(=O)c2ccccc21 (stereo not given) | 1.13 | 2.82 | 1.11 |
| Cc1cc(N[C@@H](Cc2ccccc2)C(=O)NCc2cccc(F)c2)nc(NCC2CCCCC2)n1 | -0.17 | 2.51 | -1.9 |
| COCCNCc1cccc(-c2cc3nccc(Nc4ccc(Oc5ccccc5)cc4)c3cc2Cl)c1 | -0.26 | 2.37 | 0.83 |
| CC(C)(C)c1ccc(CN2CCCCC(NC(=O)c3cc(-c4cccc(Cl)c4)cs3)C2)cc1 (stereo not given) | -0.16 | -0.87 | -6.21 |
| COc1cc(C(=O)N2CCOC(CCN3CCC(Cc4ccc(F)cc4)CC3)(c3ccc(Cl)c(Cl)c3)C2)cc(OC)c1OC (stereo not given) | 5.79 | 7.29 | 2.49 |
| Cc1cc2c(NC(=O)NC3CCN(CCc4ccccc4Cl)CC3)cccc2cn1 | 2.51 | 1.74 | 1.68 |
| O=C(O)c1ccc(OCOCOc2ccc(C(=O)O)c(O)c2)cc1O | 5.67 | 5.54 | 3.43 |
| Clc1ccc(Sc2cncnc2N2CCOCC2)cc1 | 3.31 | 1.01 | -0.01 |
| O=C(Nc1ccc(F)cc1F)NC1CCN(CCCCCNC(=O)C2CC2c2ccc(Cl)c(Cl)c2)CC1 (stereo not given) | 0.37 | 2.99 | 3.47 |
| Cn1nc(-c2ccccc2F)c2cc(C(=O)NC3CCN(Cc4ccccc4)CC3)sc21 | -0.18 | -1.6 | -1.7 |
| CC(C)(C)c1ccc2[nH]c(-c3ccc(C(=O)NC4CCN(Cc5ccccc5)CC4)s3)nc2c1 | 3.39 | 2.69 | 1.79 |
| O=[N+]([O-])c1ccc(Nc2nc(N/N=C/c3cccc(O)c3)nc(N3CCCC3)n2)cc1 | 3.46 | 3.1 | 1.31 |
| C=C(C)Cn1cc(C2CCN(CCCCNC(=O)c3sc(-c4ccc(Cl)cc4Cl)nc3CO)CC2)c2ccccc21 | -1.31 | -1.73 | 0.05 |
| Cc1ccc2[nH]c(C)cc(=NN=Cc3cccc(F)c3)c2c1 | 5.05 | 7 | 3.38 |
| CC(C)C[C@@H](/C=N/N1CC(=O)NC1=O)NC(=O)[C@H](CC(C)C)NC(=O)c1ccc(OCCN2CCOCC2)cc1 | -0.34 | 2.99 | 1.11 |
| Cc1[nH]c(C)c(-c2ccc(OCCSc3ccncc3)cc2)c(=O)c1Br | 1.9 | -0.1 | 0.05 |
